Measurements from the supplement of paper PMC10849652.
Targets with a hit are over-represented here; the source holds about 7,900 in all. About 0.6% of all pairs of compound and target were hits.

These targets were tested with CCN(CCCOc1ccc2c(Nc3cc(CC(=O)Nc4cccc(F)c4)[nH]n3)ncnc2c1)CCOP(=O)(O)O [barasertib] (assay: log2 fold change, soluble protein after heating vs DMSO (PISA); higher = thermal stabilisation; K562 cells, 10 uM, 30 min; active = over 0.2 and 3.5 SD of the protein, either way, in both replicates (recomputed)).
Method in brief: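 Quantification of soluble protein used TMTpro 16plex LC-MS/MS, with channel sums equalised. Samples were the supernatant after 21,000xg for 90 min of pooled aliquots from K562 cells (2×10^6 cells/mL) treated with 10 μM compound for 30 min, heated for 3 min over 48°C-58°C, and extracted in PBS with 0.5% NP-40 at 4°C. Values, from duplicates, describe thermal stability against control samples on a log2 fold-change scale.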

Sequence of UniProt P22692 (P22692 whole entry, looked up): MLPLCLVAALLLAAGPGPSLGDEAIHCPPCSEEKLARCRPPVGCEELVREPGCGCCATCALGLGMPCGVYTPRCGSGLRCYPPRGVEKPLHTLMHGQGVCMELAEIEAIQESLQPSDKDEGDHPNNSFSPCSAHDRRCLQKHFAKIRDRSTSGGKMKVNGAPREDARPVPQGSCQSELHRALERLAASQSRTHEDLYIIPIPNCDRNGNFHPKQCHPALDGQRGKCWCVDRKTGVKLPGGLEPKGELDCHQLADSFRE
Sequence of UniProt Q68DH5 (Q68DH5 whole entry, looked up): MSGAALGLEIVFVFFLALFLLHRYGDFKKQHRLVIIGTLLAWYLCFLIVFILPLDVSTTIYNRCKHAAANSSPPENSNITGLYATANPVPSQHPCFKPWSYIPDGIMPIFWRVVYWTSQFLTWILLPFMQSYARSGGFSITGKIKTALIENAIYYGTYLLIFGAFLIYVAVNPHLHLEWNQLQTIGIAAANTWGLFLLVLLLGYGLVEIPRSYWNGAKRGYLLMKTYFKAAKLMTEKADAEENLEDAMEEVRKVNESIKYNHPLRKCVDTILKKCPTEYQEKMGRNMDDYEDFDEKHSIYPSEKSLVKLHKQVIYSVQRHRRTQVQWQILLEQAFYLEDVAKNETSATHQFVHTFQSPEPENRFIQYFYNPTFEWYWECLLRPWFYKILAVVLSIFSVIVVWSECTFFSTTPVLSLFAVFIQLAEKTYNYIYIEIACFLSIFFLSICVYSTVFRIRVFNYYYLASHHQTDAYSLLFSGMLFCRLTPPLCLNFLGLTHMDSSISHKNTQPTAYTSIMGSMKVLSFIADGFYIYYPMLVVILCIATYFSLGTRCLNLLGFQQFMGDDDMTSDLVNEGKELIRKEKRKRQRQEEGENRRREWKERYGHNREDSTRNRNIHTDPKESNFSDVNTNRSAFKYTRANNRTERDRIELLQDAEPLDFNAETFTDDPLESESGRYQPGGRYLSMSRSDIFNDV
Sequence of UniProt P36507 (P36507 whole entry, looked up): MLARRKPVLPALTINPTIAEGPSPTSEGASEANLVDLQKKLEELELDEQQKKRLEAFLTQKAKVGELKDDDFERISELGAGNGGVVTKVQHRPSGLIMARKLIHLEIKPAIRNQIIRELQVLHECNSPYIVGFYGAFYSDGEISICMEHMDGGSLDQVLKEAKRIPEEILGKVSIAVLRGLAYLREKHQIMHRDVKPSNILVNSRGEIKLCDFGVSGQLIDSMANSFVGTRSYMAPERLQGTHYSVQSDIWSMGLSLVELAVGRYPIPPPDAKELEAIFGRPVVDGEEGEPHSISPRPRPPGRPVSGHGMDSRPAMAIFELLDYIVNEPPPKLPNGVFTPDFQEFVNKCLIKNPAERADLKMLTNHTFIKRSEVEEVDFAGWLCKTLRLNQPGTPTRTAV
Sequence of UniProt P01116 (P01116 whole entry, looked up): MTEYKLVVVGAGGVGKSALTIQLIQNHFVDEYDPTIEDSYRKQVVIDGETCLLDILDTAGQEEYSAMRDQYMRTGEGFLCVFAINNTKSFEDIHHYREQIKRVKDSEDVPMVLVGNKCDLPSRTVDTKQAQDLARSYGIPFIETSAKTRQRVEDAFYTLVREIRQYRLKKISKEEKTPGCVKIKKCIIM
Sequence of UniProt Q12905 (Q12905 whole entry, looked up): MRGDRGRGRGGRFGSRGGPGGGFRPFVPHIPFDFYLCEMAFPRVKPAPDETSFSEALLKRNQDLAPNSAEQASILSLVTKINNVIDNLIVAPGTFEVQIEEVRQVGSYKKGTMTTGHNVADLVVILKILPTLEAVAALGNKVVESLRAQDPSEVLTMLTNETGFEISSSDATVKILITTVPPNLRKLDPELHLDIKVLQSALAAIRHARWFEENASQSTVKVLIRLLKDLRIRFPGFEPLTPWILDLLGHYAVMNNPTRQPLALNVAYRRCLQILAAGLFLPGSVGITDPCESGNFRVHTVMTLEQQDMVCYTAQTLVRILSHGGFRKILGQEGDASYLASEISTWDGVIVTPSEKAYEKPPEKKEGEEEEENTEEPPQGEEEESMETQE
Sequence of UniProt Q9H6V9 (Q9H6V9 whole entry, looked up): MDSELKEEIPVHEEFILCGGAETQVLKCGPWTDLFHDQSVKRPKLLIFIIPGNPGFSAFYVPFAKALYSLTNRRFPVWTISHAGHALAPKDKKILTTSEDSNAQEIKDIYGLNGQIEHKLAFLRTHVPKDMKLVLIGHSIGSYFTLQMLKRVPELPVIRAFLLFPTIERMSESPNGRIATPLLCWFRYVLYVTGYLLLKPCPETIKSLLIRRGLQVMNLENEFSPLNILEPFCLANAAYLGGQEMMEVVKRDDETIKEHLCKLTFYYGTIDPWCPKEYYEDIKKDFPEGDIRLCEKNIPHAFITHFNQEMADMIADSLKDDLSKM
Sequence of UniProt Q13422 (Q13422 whole entry, looked up): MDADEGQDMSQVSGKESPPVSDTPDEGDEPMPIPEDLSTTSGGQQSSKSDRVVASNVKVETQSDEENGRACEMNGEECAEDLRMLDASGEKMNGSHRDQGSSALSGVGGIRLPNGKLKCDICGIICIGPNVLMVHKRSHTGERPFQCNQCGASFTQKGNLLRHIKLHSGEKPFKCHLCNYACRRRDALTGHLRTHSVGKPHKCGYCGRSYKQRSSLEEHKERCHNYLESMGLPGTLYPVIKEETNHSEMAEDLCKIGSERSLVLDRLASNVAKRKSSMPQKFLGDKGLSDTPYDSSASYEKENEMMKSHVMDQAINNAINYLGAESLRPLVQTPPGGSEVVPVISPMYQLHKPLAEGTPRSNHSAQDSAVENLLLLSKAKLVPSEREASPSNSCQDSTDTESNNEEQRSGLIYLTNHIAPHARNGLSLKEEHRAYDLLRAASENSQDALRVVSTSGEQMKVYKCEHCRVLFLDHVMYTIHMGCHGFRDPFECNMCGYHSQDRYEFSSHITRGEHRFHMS
Sequence of UniProt Q9H0C8 (Q9H0C8 whole entry, looked up): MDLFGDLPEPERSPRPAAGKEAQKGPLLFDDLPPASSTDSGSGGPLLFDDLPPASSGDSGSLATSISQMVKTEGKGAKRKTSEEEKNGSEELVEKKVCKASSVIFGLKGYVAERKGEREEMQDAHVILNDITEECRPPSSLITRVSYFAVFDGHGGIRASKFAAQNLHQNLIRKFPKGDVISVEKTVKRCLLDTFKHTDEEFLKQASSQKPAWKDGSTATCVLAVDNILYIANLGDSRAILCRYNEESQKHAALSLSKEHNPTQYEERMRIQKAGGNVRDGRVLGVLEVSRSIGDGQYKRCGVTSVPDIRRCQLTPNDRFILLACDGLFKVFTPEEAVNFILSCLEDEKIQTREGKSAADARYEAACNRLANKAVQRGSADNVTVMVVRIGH
Sequence of UniProt Q9Y2X0 (Q9Y2X0 whole entry, looked up): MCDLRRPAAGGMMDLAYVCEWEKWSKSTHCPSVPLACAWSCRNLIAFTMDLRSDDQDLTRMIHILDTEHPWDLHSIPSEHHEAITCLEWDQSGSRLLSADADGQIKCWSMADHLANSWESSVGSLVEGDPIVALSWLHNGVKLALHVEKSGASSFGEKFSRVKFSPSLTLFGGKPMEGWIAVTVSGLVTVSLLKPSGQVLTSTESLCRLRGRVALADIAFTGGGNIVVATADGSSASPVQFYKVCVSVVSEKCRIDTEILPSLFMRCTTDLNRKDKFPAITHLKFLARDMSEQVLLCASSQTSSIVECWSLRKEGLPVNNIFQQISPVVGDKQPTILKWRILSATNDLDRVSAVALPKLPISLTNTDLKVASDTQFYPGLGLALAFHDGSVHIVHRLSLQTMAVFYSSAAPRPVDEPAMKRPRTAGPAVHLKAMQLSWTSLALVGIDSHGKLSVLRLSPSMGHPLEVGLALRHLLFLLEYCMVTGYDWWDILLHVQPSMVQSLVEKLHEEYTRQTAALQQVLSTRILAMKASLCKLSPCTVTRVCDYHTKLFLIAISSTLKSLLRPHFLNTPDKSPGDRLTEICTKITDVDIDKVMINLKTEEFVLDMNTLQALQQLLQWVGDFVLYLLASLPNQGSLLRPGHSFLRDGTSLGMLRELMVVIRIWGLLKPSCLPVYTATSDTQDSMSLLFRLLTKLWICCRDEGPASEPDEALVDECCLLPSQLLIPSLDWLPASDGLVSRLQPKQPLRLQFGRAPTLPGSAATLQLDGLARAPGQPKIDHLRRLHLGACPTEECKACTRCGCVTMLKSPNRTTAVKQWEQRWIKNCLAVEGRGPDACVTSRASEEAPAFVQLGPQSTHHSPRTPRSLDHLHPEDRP
Sequence of UniProt Q8IWB1 (Q8IWB1 whole entry, looked up): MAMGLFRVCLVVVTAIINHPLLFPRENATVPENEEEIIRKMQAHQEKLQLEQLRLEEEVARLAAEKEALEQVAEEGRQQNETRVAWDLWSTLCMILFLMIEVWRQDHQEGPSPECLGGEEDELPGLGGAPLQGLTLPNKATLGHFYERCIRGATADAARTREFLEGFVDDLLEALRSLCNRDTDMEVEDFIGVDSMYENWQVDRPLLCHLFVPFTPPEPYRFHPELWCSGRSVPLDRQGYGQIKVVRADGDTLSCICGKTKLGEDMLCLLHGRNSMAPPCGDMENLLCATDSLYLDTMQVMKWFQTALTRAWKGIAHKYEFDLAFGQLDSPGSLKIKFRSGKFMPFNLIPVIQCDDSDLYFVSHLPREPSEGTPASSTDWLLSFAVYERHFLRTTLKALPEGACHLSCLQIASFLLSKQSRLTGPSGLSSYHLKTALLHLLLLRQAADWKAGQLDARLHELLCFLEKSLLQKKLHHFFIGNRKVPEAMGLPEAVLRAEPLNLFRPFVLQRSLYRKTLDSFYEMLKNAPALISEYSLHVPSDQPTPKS
Sequence of UniProt Q8WV07 (Q8WV07 whole entry, looked up): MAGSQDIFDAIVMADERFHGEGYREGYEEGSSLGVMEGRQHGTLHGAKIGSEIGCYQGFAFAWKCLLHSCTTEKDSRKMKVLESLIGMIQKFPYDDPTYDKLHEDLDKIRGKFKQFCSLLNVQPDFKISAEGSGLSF

log2 fold change, inactive:
LTV1 (UniProt Q96GA3) -0.075
LEMD3 (UniProt Q9Y2U8) 0.023
LMNA (UniProt P02545) -0.004
MDC1 (UniProt Q14676) -0.074
MED16 (UniProt Q9Y2X0) -0.03
ILF2 (UniProt Q12905) -0.119
ITIH4 (UniProt Q14624) 0.014
ITPRIP (UniProt Q8IWB1) 0.023
LYN (UniProt P07948) -0.057
IGFBP4 (UniProt P22692) 0.013
MAP2K2 (UniProt P36507) 0.011
KRAS isoform 2 (UniProt P01116) 0.003
LMBRD2 (UniProt Q68DH5) 0.011
LDAH isoform 2 (UniProt Q9H6V9) 0.031
LMNB2 (UniProt Q03252) 0.039
IMMT isoform 2 (UniProt Q16891) 0.081
ILKAP (UniProt Q9H0C8) 0.07
KEL (UniProt P23276) -0.029
LTO1 (UniProt Q8WV07) -0.04
KLC2 (UniProt Q9H0B6) 0.006
MAPK8 isoform 3 (UniProt P45983) 0.056
KCTD10 (UniProt Q9H3F6) 0.021
LPCAT3 (UniProt Q6P1A2) -0.005
MEPCE (UniProt Q7L2J0) 0.025
LDLR (UniProt P01130) 0.019
ILF3 isoform 7 (UniProt Q12906) -0.125
MICU2 (UniProt Q8IYU8) 0.079
MAN2B2 (UniProt Q9Y2E5) 0.041
LARP7 isoform 3 (UniProt Q4G0J3) 0
IKZF1 (UniProt Q13422) -0.052
MFGE8 (UniProt Q08431) -0.057
MAGEA9 (UniProt P43362) 0.036
MAPRE3 (UniProt Q9UPY8) 0.027
MAP4 (UniProt E7EVA0) 0.061
MDN1 (UniProt Q9NU22) 0.047
MIA2 (UniProt Q96PC5) 0.021
